Among the data in publication PMC7862700, “An all-to-all approach to the identification of sequence-specific readers for epigenetic DNA modifications on cytosine” are binding signal values, retold here.

What all share (test): DAPPL (digital affinity profiling via proximity ligation, sequencing); 10 mM Tris-HCl pH 7.5, 50 mM NaCl, 1 mM DTT, 4% glycerol, room temperature, 30 min; GST-TFs on glutathione beads, 16-mer random dsDNA library, 0.1% formaldehyde crosslink after washing; high values mean tight binding
One assay deals with T1, FLI1 (Homo sapiens, UniProt Q01543 1-452).
T1 sequence: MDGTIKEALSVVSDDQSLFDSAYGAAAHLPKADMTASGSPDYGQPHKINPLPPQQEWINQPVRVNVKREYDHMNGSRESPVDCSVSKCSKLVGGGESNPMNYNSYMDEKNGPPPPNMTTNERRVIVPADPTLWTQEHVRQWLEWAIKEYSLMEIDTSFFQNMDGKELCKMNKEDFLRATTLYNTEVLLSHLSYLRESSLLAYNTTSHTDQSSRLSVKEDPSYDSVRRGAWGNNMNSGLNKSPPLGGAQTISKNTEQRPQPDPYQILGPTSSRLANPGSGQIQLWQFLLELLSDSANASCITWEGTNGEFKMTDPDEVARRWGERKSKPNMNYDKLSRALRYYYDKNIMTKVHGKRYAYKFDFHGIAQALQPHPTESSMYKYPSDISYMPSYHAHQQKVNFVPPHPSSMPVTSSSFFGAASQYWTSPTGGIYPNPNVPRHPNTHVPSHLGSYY
To be noted: protein: recombinant; tags: N-terminal GST; dsDNA, one strand shown. In outline:
(§1)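 The binding signal reported is, for every hexamer, its read frequency for a factor over its read frequency for the tag-only sample. Reads came from pools of yeast-expressed, GST-fused human transcription factors on glutathione beads, barcoded with DNA and mixed with that sample, which were incubated with 200 nmole of a random double-stranded 16-mer DNA library in Tris/NaCl/DTT/glycerol buffer at room temperature for 30 min. After washing, the pools were crosslinked with 0.1% formaldehyde, proximity-ligated with BsaI/T4 ligase for 1 h at 37 °C, PCR-amplified and sequenced on an Illumina NextSeq500.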

The next assay deals with T2, ELK1 (Homo sapiens, UniProt P19419 1-428).
T2 sequence: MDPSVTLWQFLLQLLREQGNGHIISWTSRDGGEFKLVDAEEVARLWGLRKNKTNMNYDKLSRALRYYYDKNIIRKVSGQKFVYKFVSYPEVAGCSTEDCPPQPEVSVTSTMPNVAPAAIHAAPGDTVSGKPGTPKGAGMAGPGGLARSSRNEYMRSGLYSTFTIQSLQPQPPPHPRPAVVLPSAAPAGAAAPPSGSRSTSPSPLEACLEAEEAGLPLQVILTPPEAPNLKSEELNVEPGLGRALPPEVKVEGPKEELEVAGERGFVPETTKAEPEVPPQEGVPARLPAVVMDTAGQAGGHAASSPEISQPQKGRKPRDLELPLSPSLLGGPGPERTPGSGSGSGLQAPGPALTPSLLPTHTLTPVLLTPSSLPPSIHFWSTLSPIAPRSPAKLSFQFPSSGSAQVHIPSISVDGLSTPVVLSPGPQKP
To be noted: protein: recombinant; tags: N-terminal GST; dsDNA, one strand shown. In outline:
as §1

The target of the next assay is T3, GABPA (Homo sapiens, UniProt Q06546 1-454).
T3 sequence: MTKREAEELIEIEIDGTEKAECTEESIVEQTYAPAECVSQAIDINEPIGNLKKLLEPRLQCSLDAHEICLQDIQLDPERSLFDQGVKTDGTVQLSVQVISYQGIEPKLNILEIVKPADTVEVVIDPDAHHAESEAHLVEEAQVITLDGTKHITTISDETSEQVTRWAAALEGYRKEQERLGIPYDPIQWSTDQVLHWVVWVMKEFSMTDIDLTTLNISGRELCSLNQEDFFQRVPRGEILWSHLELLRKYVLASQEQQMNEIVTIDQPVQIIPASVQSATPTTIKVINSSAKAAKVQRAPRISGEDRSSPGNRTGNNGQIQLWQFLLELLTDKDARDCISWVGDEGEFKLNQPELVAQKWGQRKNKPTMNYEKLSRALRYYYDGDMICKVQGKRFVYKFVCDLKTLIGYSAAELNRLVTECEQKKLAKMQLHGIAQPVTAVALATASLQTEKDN
The conditions noted are these: protein: recombinant; tags: N-terminal GST; dsDNA, one strand shown. An outline of the steps:
as §1

The target in the next assay is T4, ERG (Homo sapiens, UniProt P11308 1-479).
T4 sequence: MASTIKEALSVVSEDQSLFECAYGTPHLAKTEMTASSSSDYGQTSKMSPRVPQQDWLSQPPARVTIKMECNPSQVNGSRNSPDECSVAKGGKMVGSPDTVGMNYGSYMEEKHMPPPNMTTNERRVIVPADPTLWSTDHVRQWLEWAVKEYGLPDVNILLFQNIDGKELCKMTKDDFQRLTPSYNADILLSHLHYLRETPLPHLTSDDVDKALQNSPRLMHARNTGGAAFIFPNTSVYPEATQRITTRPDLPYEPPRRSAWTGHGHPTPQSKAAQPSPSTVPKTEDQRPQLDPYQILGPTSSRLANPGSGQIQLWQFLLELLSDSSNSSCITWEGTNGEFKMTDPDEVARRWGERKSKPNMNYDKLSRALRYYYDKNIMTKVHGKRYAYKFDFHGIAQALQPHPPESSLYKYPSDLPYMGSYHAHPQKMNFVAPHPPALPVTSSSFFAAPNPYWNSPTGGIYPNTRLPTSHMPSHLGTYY
To be noted: protein: recombinant; tags: N-terminal GST; dsDNA, one strand shown. In outline:
as §1

A further assay concerns the target ELF1 (Homo sapiens, UniProt P32519 1-619). The conditions noted are these: protein: recombinant; tags: N-terminal GST; dsDNA, one strand shown. An outline of the steps:
as §1

The target in a further assay is T5, EHF (Homo sapiens, UniProt Q9NZC4 1-300).
T5 sequence: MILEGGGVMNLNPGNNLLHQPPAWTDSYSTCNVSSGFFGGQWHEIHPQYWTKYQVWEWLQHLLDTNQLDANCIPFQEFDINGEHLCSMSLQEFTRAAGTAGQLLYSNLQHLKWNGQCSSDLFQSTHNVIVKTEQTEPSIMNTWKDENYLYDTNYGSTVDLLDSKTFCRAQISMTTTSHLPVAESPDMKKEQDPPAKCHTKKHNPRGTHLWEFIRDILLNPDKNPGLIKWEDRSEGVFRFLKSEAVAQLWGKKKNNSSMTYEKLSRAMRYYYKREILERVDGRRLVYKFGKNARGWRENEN
The conditions noted are these: protein: recombinant; tags: N-terminal GST; dsDNA, one strand shown. An outline of the steps: as §1

The target in the next assay is SPI1 (Homo sapiens, UniProt P17947 1-270). The conditions noted are these: protein: recombinant; tags: N-terminal GST; dsDNA, one strand shown. An outline of the steps: as §1
For a further assay, the target named is SPIB (Homo sapiens, UniProt Q01892 1-262). To be noted: protein: recombinant; tags: N-terminal GST; dsDNA, one strand shown. In outline: as §1
SPIB, sequence (Q01892 whole entry): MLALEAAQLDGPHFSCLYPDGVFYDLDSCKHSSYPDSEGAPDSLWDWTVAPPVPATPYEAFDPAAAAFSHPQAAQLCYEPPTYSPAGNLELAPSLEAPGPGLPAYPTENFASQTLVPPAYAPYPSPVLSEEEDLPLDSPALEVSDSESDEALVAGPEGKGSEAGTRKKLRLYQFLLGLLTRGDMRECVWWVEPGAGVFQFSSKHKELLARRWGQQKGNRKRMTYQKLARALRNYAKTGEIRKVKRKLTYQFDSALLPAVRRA
For a further assay, the target named is T6, ELK3 (Homo sapiens, UniProt P41970 1-407).
T6 sequence: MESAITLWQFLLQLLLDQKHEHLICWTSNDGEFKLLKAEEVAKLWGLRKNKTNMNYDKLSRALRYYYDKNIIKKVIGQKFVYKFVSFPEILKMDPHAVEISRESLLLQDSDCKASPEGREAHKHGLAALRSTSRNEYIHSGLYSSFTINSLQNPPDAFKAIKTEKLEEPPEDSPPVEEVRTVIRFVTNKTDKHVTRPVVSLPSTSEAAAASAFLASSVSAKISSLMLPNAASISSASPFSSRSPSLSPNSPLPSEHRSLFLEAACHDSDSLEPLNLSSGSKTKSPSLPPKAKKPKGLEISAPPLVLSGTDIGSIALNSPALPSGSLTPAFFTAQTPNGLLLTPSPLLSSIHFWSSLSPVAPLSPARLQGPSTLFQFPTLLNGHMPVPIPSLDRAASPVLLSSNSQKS
The conditions noted are these: protein: recombinant; tags: N-terminal GST; dsDNA, one strand shown. In outline:
as §1

Another assay addresses T7, FEV (Homo sapiens, UniProt Q99581 1-238).
T7 sequence: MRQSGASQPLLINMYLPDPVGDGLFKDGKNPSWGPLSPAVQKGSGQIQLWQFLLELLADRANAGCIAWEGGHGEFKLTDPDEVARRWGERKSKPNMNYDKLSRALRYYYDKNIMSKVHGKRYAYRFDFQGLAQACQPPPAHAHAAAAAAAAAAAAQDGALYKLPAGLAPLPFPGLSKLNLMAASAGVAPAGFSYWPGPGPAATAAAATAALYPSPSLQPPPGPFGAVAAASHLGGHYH
To be noted: protein: recombinant; tags: N-terminal GST; dsDNA, one strand shown. An outline of the steps:
as §1

In another assay the target is ETV5 (Homo sapiens, UniProt P41161 1-510). To be noted: protein: recombinant; tags: N-terminal GST; dsDNA, one strand shown. In outline:
as §1

Another assay deals with HSF1 (Homo sapiens, UniProt Q00613 1-529). To be noted: protein: recombinant; tags: N-terminal GST; chain copies: 3; dsDNA, one strand shown. An outline of the steps: as §1
HSF1, sequence (Q00613 whole entry): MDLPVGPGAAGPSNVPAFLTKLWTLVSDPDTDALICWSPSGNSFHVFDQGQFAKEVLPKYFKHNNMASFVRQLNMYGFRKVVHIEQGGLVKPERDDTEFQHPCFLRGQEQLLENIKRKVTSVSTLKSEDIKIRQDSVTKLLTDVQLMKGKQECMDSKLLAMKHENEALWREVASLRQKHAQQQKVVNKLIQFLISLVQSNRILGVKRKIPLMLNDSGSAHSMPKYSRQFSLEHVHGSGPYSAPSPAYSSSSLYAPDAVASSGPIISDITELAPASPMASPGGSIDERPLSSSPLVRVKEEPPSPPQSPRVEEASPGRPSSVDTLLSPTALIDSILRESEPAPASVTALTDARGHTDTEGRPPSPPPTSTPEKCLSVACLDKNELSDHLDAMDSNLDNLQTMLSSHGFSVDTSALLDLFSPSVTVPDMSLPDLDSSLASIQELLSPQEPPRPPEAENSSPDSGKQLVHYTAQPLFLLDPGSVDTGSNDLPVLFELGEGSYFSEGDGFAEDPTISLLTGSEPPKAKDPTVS
A further assay concerns the target T8, SPIC (Homo sapiens, UniProt Q8N5J4 1-248).
T8 sequence: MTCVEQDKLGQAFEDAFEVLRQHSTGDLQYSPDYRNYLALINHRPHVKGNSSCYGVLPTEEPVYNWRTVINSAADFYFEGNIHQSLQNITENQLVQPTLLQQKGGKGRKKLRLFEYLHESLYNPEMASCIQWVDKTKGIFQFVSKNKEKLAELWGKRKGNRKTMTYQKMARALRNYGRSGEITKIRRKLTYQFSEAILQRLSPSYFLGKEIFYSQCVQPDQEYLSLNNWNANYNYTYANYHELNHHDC
The conditions noted are these: protein: recombinant; tags: N-terminal GST; dsDNA, one strand shown. In outline: as §1

The next assay addresses ELF4 (Homo sapiens, UniProt Q99607 1-663). To be noted: protein: recombinant; tags: N-terminal GST; dsDNA, one strand shown. In outline: as §1
In another assay the target is T9, ELK4 (Homo sapiens, UniProt P28324-2 1-405).
T9 sequence: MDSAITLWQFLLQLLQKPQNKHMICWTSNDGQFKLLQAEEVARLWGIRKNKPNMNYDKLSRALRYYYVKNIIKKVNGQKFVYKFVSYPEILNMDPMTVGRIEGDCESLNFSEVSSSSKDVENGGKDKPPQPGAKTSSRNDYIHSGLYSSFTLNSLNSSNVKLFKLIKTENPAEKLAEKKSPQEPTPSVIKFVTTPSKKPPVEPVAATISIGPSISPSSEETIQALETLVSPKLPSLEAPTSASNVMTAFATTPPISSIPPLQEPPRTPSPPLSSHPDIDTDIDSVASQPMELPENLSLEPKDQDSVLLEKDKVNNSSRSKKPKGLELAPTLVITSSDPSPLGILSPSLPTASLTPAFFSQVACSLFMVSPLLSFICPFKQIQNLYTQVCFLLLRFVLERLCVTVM
To be noted: protein: recombinant; tags: N-terminal GST; dsDNA, one strand shown. In outline:
as §1

The next assay deals with T10, ETV2 (Homo sapiens, UniProt O00321 1-342).
T10 sequence: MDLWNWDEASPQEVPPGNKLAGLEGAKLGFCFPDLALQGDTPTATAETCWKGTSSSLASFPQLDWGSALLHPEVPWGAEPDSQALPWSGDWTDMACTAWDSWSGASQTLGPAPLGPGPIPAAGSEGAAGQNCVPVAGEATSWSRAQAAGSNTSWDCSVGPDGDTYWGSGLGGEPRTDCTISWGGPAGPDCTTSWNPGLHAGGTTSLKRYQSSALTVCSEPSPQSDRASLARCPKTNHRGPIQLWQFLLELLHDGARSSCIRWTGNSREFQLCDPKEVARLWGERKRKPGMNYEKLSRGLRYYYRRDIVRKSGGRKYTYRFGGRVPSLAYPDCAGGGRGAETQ
To be noted: protein: recombinant; tags: N-terminal GST; dsDNA, one strand shown. An outline of the steps:
as §1

Another assay addresses T11, ELF3 (Homo sapiens, UniProt P78545 1-371).
T11 sequence: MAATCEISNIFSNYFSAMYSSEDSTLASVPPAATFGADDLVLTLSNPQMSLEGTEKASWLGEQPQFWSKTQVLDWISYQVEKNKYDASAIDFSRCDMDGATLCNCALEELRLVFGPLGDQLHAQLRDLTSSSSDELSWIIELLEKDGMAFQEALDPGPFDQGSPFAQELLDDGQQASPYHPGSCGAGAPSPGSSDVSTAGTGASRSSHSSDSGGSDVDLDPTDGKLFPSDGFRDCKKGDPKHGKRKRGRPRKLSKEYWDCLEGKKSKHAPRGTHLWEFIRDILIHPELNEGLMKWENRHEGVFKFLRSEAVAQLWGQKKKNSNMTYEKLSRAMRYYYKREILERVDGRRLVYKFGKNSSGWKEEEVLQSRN
To be noted: protein: recombinant; tags: N-terminal GST; dsDNA, one strand shown. An outline of the steps: as §1

The next assay has as its target CRX (Homo sapiens, UniProt O43186 1-299). To be noted: protein: recombinant; tags: N-terminal GST; dsDNA, one strand shown. In outline:
as §1

In a further assay the target is ETV1 (Homo sapiens, UniProt P50549 1-477). The conditions noted are these: protein: recombinant; tags: N-terminal GST; dsDNA, one strand shown. In outline:
as §1

CRX, sequence (O43186 whole entry): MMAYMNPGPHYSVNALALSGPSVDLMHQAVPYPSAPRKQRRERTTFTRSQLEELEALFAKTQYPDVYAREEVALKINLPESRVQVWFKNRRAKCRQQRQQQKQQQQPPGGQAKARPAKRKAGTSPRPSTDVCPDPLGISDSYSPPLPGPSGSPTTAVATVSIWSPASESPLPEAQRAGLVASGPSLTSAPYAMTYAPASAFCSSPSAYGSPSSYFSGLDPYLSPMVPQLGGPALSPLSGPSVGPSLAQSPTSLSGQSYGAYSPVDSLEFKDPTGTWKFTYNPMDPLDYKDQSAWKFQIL
ELF1, sequence (P32519 whole entry): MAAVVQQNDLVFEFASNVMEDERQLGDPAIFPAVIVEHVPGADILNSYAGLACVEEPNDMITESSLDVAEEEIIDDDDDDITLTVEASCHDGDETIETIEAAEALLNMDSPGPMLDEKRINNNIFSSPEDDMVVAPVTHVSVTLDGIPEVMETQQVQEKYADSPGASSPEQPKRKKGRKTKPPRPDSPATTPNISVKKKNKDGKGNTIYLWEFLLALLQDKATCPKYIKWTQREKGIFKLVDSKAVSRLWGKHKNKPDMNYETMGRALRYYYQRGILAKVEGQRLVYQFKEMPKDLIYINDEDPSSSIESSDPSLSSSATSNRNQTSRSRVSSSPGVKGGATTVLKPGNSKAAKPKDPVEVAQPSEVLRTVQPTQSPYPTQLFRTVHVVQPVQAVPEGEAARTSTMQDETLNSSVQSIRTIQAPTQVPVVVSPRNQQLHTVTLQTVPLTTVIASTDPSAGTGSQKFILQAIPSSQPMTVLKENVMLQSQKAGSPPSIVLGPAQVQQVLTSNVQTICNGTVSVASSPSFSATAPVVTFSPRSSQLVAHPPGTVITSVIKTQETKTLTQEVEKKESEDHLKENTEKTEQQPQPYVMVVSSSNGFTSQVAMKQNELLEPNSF
ETV5, sequence (P41161 whole entry): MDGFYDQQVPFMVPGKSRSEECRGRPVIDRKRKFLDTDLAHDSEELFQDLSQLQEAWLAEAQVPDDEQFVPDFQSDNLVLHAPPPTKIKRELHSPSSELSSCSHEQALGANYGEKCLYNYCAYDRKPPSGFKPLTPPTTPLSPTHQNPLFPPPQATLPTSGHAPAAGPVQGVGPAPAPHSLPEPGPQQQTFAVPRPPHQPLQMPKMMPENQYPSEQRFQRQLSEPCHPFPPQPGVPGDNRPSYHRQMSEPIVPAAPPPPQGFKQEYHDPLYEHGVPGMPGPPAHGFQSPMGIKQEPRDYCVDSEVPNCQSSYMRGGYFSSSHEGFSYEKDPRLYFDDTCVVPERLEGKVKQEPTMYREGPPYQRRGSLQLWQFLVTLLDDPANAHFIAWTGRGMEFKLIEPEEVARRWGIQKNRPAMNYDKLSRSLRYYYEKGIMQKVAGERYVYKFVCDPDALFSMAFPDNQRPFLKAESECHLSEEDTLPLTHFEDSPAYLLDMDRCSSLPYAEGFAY
ELF4, sequence (Q99607 whole entry): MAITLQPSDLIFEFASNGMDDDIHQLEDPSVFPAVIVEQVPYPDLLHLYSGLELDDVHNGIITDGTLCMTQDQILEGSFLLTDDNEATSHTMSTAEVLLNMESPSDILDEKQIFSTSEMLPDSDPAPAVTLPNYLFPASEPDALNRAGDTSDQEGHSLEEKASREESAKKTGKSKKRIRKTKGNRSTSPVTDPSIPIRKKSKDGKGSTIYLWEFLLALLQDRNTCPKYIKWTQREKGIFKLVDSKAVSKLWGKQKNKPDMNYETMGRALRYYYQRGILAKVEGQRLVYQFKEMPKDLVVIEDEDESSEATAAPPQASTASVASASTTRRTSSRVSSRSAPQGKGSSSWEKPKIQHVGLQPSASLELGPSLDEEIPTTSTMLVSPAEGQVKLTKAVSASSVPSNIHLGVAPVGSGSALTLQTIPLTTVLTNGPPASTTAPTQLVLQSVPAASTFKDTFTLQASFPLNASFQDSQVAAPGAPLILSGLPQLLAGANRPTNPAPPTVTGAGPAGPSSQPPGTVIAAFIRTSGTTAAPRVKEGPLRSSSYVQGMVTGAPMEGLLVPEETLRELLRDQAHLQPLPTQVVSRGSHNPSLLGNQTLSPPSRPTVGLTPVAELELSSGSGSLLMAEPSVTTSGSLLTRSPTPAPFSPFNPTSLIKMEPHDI
ETV1, sequence (P50549 whole entry): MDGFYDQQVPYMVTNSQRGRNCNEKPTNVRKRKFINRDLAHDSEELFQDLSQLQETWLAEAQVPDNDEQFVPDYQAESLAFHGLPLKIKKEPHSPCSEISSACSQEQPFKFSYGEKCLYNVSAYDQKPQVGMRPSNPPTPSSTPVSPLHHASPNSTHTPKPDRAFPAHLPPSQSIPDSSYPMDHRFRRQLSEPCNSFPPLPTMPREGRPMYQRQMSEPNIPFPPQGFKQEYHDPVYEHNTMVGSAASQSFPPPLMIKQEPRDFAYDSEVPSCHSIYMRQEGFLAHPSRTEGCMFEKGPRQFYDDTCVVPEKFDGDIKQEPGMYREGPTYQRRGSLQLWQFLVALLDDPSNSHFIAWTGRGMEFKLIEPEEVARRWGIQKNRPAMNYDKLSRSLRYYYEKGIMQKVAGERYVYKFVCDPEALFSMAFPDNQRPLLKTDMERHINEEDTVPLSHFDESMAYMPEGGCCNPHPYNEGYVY

ACCATA: the binding signal with FLI1 is 1.2 fold enrichment (6-mer frequency, TF over GST control); in the assay with ELK1 it was 1.16 fold enrichment (6-mer frequency, TF over GST control); with GABPA, 1.12 fold enrichment (6-mer frequency, TF over GST control); with ERG, 1.19 fold enrichment (6-mer frequency, TF over GST control); in the assay with ELF1, 1.16 fold enrichment (6-mer frequency, TF over GST control); in the assay with EHF, 1.12 fold enrichment (6-mer frequency, TF over GST control). The binding signal was 1.13 fold enrichment (6-mer frequency, TF over GST control) with SPI1; 1.19 fold enrichment (6-mer frequency, TF over GST control) with SPIB; 1.22 fold enrichment (6-mer frequency, TF over GST control) in the assay with ELK3; 1.17 fold enrichment (6-mer frequency, TF over GST control) with FEV; 1.21 fold enrichment (6-mer frequency, TF over GST control) in the assay with ETV5; 1.08 fold enrichment (6-mer frequency, TF over GST control) in the assay with HSF1. The binding signal is 1.22 fold enrichment (6-mer frequency, TF over GST control) in the assay with SPIC; 1.21 fold enrichment (6-mer frequency, TF over GST control) with ELF4; 1.31 fold enrichment (6-mer frequency, TF over GST control) with ELK4; 1.17 fold enrichment (6-mer frequency, TF over GST control) in the assay with ETV2; 1.14 fold enrichment (6-mer frequency, TF over GST control) with ELF3; 1.14 fold enrichment (6-mer frequency, TF over GST control) with CRX. Further, the binding signal with ETV1 is 1.09 fold enrichment (6-mer frequency, TF over GST control).
